According to PubChem BioAssay AID1159580 (chemical genetic matrix, 2015):
Values joined by “and” are separate entries in the source; they are usually repeats but may differ in a detail not shown here. Equal values may be shown once. The whole screen tested about 5,500 compounds, of which about 2,000 (36%) were called active. Not shown: some 18% with an inconclusive outcome. Cut-off read from the data, not from the text of the source: active = normalized growth mostly below about 0.91 (no sharp cut-off); inconclusive = no clear call, values can overlap the other calls; inactive = mostly above about 0.92. The list shows a part of the results. A structure can be active in one record and inactive in another.

Assay: chemical genetic growth profiling, strain panel (AID 1159580);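 note: tested at 20 µM; growth read once vehicle control cultures reached saturation at 30 °C; 1 = growth at the plate median or of vehicle wells; lower values mean less growth of the strain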
Conditions: S. cerevisiae deletion strains, growth OD

Measured: normalized growth

O=c1[nH]cc(F)c(=O)[nH]1
inactive: locus YAL040C, strain CLN3, stronger effect = lower value 1.05 | locus YBR171W, strain sec66, stronger effect = lower value 1.09 | locus YBR229C, strain ROT2, stronger effect = lower value 1.01 | locus YDL005C, strain med2, stronger effect = lower value 0.977 | locus YDL074C, strain BRE1, stronger effect = lower value 0.847 | locus YDL101C, strain DUN1, stronger effect = lower value 0.955 | locus YDL185W, strain tfp1, stronger effect = lower value 1 | locus YER002W, strain NOP16, stronger effect = lower value 1.04 | locus YER110C, stronger effect = lower value 1.01 | locus YER155C, strain BEM2, stronger effect = lower value 1.01 | locus YGL167C, strain pmr1, stronger effect = lower value 1.03 | locus YGL240W, strain doc1, stronger effect = lower value 0.901 | locus YGR229C, strain SMI1, stronger effect = lower value 0.948 | locus YHR013C, strain ard1, stronger effect = lower value 0.846 | locus YHR094C, strain hxt1, stronger effect = lower value 0.944 | locus YIL073C, strain SPO22, stronger effect = lower value 0.762 | locus YJL134W, strain LCB3, stronger effect = lower value 1.04 | locus YJL168C, strain set2, stronger effect = lower value 1.02
0.957 (inactive) and 0.85 (active): locus YDR150W, strain NUM1, stronger effect = lower value
active: locus YAL021C, strain ccr4, stronger effect = lower value 0.841 | locus YAL026C, strain drs2, stronger effect = lower value 0.445 | locus YAL030W, strain snc1, stronger effect = lower value 0.642 | locus YBL061C, strain skt5, stronger effect = lower value 0.689 | locus YBR009C, strain hhf1, stronger effect = lower value 0.458 | locus YBR021W, strain FUR4, stronger effect = lower value 0.81 | locus YBR023C, strain chs3, stronger effect = lower value 0.678 | locus YBR231C, strain swc5, stronger effect = lower value 0.639 | locus YBR279W, strain paf1, stronger effect = lower value 0.555 | locus YCL011C, strain gbp2, stronger effect = lower value 0.509 | locus YCL016C, strain dcc1, stronger effect = lower value 0.586 | locus YCL029C, strain bik1, stronger effect = lower value 0.717 | locus YCL061C, strain MRC1, stronger effect = lower value 0.702 | locus YCL069W, strain vba3, stronger effect = lower value 0.484 | locus YCR088W, strain abp1, stronger effect = lower value 0.651 | locus YDL035C, strain GPR1, stronger effect = lower value 0.591 | locus YDL040C, strain nat1, stronger effect = lower value 0.869 | locus YDL192W, strain arf1, stronger effect = lower value 0.715 | locus YDR001C, strain nth1, stronger effect = lower value 0.747 | locus YDR069C, strain doa4, stronger effect = lower value 0.636 | locus YDR101C, strain arx1, stronger effect = lower value 0.64 | locus YDR137W, strain rgp1, stronger effect = lower value 0.629 | locus YDR159W, strain sac3, stronger effect = lower value 1.3 [resistant] | locus YDR162C, strain NBP2, stronger effect = lower value 0.693 | locus YDR195W, strain ref2 0.63 | locus YDR297W, strain sur2, stronger effect = lower value 0.676 | locus YDR318W, strain mcm21, stronger effect = lower value 0.701 | locus YDR334W, strain swr1, stronger effect = lower value 0.741 | locus YDR335W, strain msn5, stronger effect = lower value 0.538 | locus YDR363W, strain ESC2, stronger effect = lower value 0.864 | locus YDR388W, stronger effect = lower value 0.753 | locus YDR392W, strain spt3, stronger effect = lower value 0.476 | locus YDR502C, strain sam2, stronger effect = lower value 0.657 | locus YEL003W, strain gim4, stronger effect = lower value 0.518 | locus YEL037C, strain rad23, stronger effect = lower value 0.539 | locus YEL061C, strain CIN8 (second series), stronger effect = lower value 0.728 | locus YER015W, strain faa2, stronger effect = lower value 0.702 | locus YER016W, strain bim1, stronger effect = lower value 0.629 | locus YER111C, strain swi4, stronger effect = lower value 0.858 | locus YER155C, strain BEM2 (second series), stronger effect = lower value 0.535 | locus YER167W, strain BCK2, stronger effect = lower value 0.795 | locus YFR010W, strain ubp6, stronger effect = lower value 0.598 | locus YGL078C, strain dbp3, stronger effect = lower value 0.571 | locus YGL086W, strain mad1, stronger effect = lower value 0.743 | locus YGL173C, strain kem1, stronger effect = lower value 0.719 | locus YGL227W, strain vid30, stronger effect = lower value 0.856 | locus YGL248W, strain PDE1, stronger effect = lower value 0.71 | locus YGL253W, strain hxk2, stronger effect = lower value 0.328 | locus YGR135W, strain pre9, stronger effect = lower value 0.871 | locus YGR252W, strain gcn5, stronger effect = lower value 0.757 | locus YHR027C, strain rpn1, stronger effect = lower value 0.625 | locus YHR030C, strain SLT2, stronger effect = lower value 0.918 and 0.61 | locus YHR079C, strain IRE1 (second series), stronger effect = lower value 0.665 | locus YHR079C, strain IRE1, stronger effect = lower value 0.553 | locus YHR129C, strain ARP1, stronger effect = lower value 0.896 | locus YHR142W, strain chs7, stronger effect = lower value 0.484 | locus YHR200W, strain rpn10, stronger effect = lower value 0.906 | locus YIL066C, strain RNR3, stronger effect = lower value 0.848 | locus YIL125W, strain kgd1, stronger effect = lower value 0.851 | locus YIR030C, strain dcg1, stronger effect = lower value 0.838 | locus YJL092W, strain hpr5, stronger effect = lower value 0.476 | locus YJL095W, strain BCK1 (second series), stronger effect = lower value 0.689 | locus YJL095W, strain BCK1, stronger effect = lower value 0.661 and 0.616 | locus YJL115W, strain asf1, stronger effect = lower value 0.697 | locus YJL129C, strain trk1, stronger effect = lower value 0.642 | locus YJL154C, strain vps35, stronger effect = lower value 0.756 | locus YJL164C, strain tpk1, stronger effect = lower value 0.463 | locus YJL166W, strain qcr8, stronger effect = lower value 0.577 | locus YJL187C, strain SWE1 (second series), stronger effect = lower value 0.722 | locus YJL187C, strain SWE1, stronger effect = lower value 0.77 | locus YJR043C, strain POL32, stronger effect = lower value 0.669 | locus YJR066W, strain TOR1, stronger effect = lower value 0.532 | locus YJR075W, strain HOC1, stronger effect = lower value 0.835
